# Values joined by “and” are separate entries in the source; they are usually repeats but may differ in a detail not shown here. Equal entries are not always repeated. Out of some 190,000 compounds screened, about 1,300 (0.68%) were called active. Cut-off read from the data, not from the text of the source: active = inhibition above about 50%; inactive = the rest. The full list was thinned out, with actives kept by preference. Some compounds were tested as several samples or in several runs, with calls that do not always agree.
# Target: Mannose-6-phosphate isomerase (Homo sapiens) (UniProt P34949)
# Sequence (P34949 whole entry, looked up): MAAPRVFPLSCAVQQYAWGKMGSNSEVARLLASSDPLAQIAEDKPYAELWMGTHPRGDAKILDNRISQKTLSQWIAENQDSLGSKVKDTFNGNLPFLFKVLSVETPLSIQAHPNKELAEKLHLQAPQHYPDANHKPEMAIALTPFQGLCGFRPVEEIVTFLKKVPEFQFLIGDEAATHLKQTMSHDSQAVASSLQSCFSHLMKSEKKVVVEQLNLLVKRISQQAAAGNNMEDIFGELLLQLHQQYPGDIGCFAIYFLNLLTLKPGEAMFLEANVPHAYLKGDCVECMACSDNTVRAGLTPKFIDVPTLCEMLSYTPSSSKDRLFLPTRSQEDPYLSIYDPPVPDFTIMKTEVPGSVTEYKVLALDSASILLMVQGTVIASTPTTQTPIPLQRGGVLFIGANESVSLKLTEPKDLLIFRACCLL
# Experiment: human PMI inhibitors, high substrate, primary screen, biochemical, fluorescence intensity, high mannose 6-phosphate (AID 1220)
# Settings: recombinant PMI enzyme, coupled fluorescence intensity; at 20 µM; stronger effect = higher value
row,SMILES,inhibition
1,c1ccc2[nH]c(-c3ccnc4ccccc34)nc2c1,51.2% (active) and -1.5% (inactive)
2,CC(C)c1nccn1S(=O)(=O)c1cccc([N+](=O)[O-])c1,-2.8% (inactive)
3,CCN(c1cccc(C)c1)C(C(=O)Nc1ccc(OC)cc1)c1cc2c(cc1[N+](=O)[O-])OCO2 (stereo unspecified),54.3% (active)
4,CC(C)(C)NC(=O)C(c1ccncc1)N(C(=O)Cn1nnc(-c2ccc(F)cc2)n1)c1ccccc1F (stereo unspecified),1.9% (inactive)
5,Cn1c(Cc2ccccc2)nnc1SCC(=O)N1CCOCC1,-5.3% (inactive)
6,Cc1nnc(Sc2nc3c(c(=O)n(C)c(=O)n3C)n2Cc2ccc(Cl)cc2)s1,7.9% (inactive)
7,Nc1c(C(=O)Nc2ccccc2F)sc2nc(-c3ccco3)ccc12,59.6% (active)
8,CSCCC(NC(=O)c1ccco1)C(=O)OCc1cc([N+](=O)[O-])cc2c1OCOC2 (stereo unspecified),5.4% (inactive)
9,O=C(CCN1CCOCC1)c1ccc(Cl)cc1,26.3% (inactive)
10,CCCc1c(C)c2c(C)[nH]nc2oc1=O,1.7% (inactive)
11,Cc1cc(N)n2ncc(-c3ccc(F)cc3)c2n1,6.9% (inactive)
12,Cc1ccc(Sc2nc3c(c(=O)[nH]c(=O)n3C)n2CCc2ccccc2)cc1,18.4% (inactive)
13,CCOC(=O)N1CCN(c2cc(NCCC(=O)O)c3c4c(onc24)-c2ccccc2C3=O)CC1,-2.8% (inactive)
14,CC(=O)Nc1ccc(N=Cc2ccc(OCc3ccccc3)cc2)cc1,10.3% (inactive)
15,O=C1c2ccccc2C(=O)c2c1cccc2N1CCCC1,19.4% (inactive)
16,CCc1ccc(C=NC23CN4CN(CN(C4)C2)C3)s1,2% (inactive)
17,CCCCCCCCCS(=O)(=O)Nc1cc(C)ccn1,7.7% (inactive)
18,O=C(CNc1cccc2ccccc12)N/N=C/c1cccc(Oc2ccccc2)c1,51.8% (active)
19,N#Cc1cccc(N=Cc2c(O)ccc3ccccc23)c1,64.6% (active)
20,COc1ccc(N2CCN(C(c3cccs3)C(C)NS(=O)(=O)c3ccccc3)CC2)cc1 (stereo unspecified),20.1% (inactive)
21,CC(=O)CC(=O)Nc1ccc(C(N)=O)cc1,6.1% (inactive)
22,C/C(CC(=O)Nc1cccc(Cl)c1Cl)=N\NC(=O)c1ccccc1C,2.3% (inactive)
23,CCc1ccccc1NC(=O)c1onc(C)c1Cl,-3.2% (inactive)

row,SMILES,inhibition
1,CSc1ccccc1NC(=O)CN(C)CC(=O)Nc1ccccc1F,-13.9% (inactive)
2,O=C(c1cccnc1)N1C2C=CC(C2)C1(C(F)(F)F)C(F)(F)F (stereo unspecified),-7.8% (inactive)
3,Nc1nc(Cl)cc(Sc2ccc3ccccc3c2)n1,1% (inactive)
4,Cc1ccc(SCCNC(=O)CN(c2ccc3c(c2)OCO3)S(C)(=O)=O)cc1,13.2% (inactive)
5,CCOC(=O)Cc1csc(NC(=O)CSc2nnc(-n3nc(C)cc3C)c3ccccc23)n1,6.3% (inactive)
6,C=CCSc1nc2sc3c(c2c(=O)n1CC=C)CCc1ccccc1-3,33.5% (inactive)
7,CN(C)c1ccc(C(CNS(=O)(=O)c2ccc3ccccc3c2)c2c[nH]c3ccccc23)cc1 (stereo unspecified),13.6% (inactive)
8,O=C(CCc1c[nH]c2ccccc12)NCC(=O)Nc1ccc(F)c(F)c1F,-1.9% (inactive)
9,CCNc1ccc2noc3c2c1C(=O)c1ccccc1-3,46% (inactive)
10,Cc1nc(SCC2(C)CC2(Cl)Cl)n[nH]1 (stereo unspecified),-3.1% (inactive)
11,N#CCCn1cc(C(=O)N2CCOCC2)c(-c2ccc3c(c2)OCCO3)n1,5.1% (inactive)
12,COc1cc(NC(=O)CSc2c3c(nc4ccccc24)CCC3)cc(OC)c1OC,-3.7% (inactive)
13,CCOC(=O)CNC(=O)Nc1ccccc1C(=O)OC,-7.2% (inactive)
14,O=S(=O)(c1ccc(NC(=S)Nc2ccc3c(c2)OCO3)cc1)N1CCOCC1,52.2% (active)
15,CN(C)NC(=S)Nc1ccc2nc(-c3ccccn3)c(-c3ccccn3)nc2c1,-38.7% (inactive)
16,CCOc1ccc(S(=O)(=O)N2CCN(c3ccccc3F)CC2)c2cccnc12,27% (inactive)
17,O=C(c1ccccc1[N+](=O)[O-])N1CCCN(C(=O)c2ccccc2[N+](=O)[O-])CC1,-6.8% (inactive)
18,CCc1ccc(C(=O)CN2C(=O)C(C)N(c3ccc(C)cc3)C2=O)cc1 (stereo unspecified),4.9% (inactive)
19,Cc1ccccc1C(=O)NC(=S)Nc1ccc(S(=O)(=O)N2CCOCC2)cc1,3.6% (inactive)
20,COCCSc1nnc(NC(=O)C2CCCCC2)s1,-1.4% (inactive)
21,CC1(C)C(=O)N(OCc2ccccc2)C(C)(C)C(=O)N1OCc1ccccc1,-1.9% (inactive)
22,C=CCn1c(C)cc(C)c(C#N)c1=O,-6.4% (inactive)
23,CC1OC(OCC2OC(Oc3c(-c4ccc(O)cc4)oc4cc(O)cc(O)c4c3=O)C(O)C(O)C2O)C(O)C(O)C1O (stereo unspecified),16.6% (inactive)

# Reference: PubChem BioAssay AID1220 (Sanford-Burnham Center for Chemical Genomics, 2008)
